High-throughput results as filed in PubChem.
dFosB act – enhances mouse delta FosB homodimer DNA binding. P13346. purified delta FosB, TAMRA-CDK5 oligo fluorescence polarization; percent of positive-control signal above neutral wells. activation, % at 25 µM. actives 0.99% (n = 340,000). AID 493131;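 active = mean activation above about 17%, with every replicate also reaching it, limit read from the data, passing the limit was not always enough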
Target sequence (P13346 whole entry, looked up): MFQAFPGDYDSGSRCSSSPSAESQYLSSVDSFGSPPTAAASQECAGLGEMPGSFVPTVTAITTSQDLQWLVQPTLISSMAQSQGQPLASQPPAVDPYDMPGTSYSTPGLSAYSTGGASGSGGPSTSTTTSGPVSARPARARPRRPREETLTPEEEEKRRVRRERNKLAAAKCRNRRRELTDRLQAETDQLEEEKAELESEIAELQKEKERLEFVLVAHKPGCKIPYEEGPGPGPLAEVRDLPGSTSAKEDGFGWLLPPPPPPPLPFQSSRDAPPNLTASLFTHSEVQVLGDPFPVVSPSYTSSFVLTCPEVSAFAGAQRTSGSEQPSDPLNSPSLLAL
EBNA-1 inh – blocks EBNA-1 binding to DNA. EBNA-1 DNA binding, fluorescence polarization. inhibition, % at 14.8 µM. actives 0.34% (n = 300,000). AID 1950; in the data active = inhibition above about 28%
TPT1 inhibitor – C. albicans TPT1 enzyme inhibition | recombinant caTPT1, FP RNA substrate dephosphorylation | inhibition, % at 5 µM | actives 0.81% (n = 300,000) | AID 1962;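 active = inhibition above the mean of all tested compounds plus 3 SD, set per screening campaign, cut at about 24% in these data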;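 note: plate controls were DMSO alone for no effect and ferristatin control at 100 nM for full effect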
ZTA counter – counter-screen for EBNA-1 inhibitors: inhibitors of Epstein-Barr virus ZTA; P03206; ZTA-DNA binding, fluorescence polarization; inhibition, % at 11 µM; actives 0.15% (n = 320,000); in the data active = inhibition above about 33%
Target sequence (P03206 whole entry, looked up): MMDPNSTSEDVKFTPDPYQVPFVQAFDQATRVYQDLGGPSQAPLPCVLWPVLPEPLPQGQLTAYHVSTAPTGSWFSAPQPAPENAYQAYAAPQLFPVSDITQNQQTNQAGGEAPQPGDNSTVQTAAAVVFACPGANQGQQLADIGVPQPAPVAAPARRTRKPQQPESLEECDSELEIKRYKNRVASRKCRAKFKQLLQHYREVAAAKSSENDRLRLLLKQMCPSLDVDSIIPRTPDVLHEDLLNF
NR3A LBD binder – modulates the human NR3A ligand-binding domain | Tm shift relative to glycine control, % at 25 µM | AID 1259313 | NR3A LBD differential scanning fluorimetry, Tm shift; 0% = protein alone, 100% = glycine-bound protein | actives 2.5% (n = 340,000);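 active = melting temperature shift of at least 10% of the positive control shift, at one fixed dose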
Rpn11 inh – blocks the human proteasome subunit Rpn11 | human 26S proteasome, Ub4-pepOG fluorescence polarization; 20S core pre-blocked with epoxomicin | inhibition, % at 20 µM | actives 0.59% (n = 360,000) | AID 588493;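 active = inhibition at 20 µM, scaled to each plate's controls, above about 33%, limit read from the data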
caTPT1 confirm – confirmation of Candida albicans TPT1 inhibitors; shares compounds with TPT1 inhibitor; recombinant caTPT1, fluorescence polarization, RNase T1 coupled; inhibition, % at 5 µM; actives 74% (n = 2,400);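 active = inhibition above the primary screen limit, the mean inhibition of all tested compounds plus 3 SD, cut at about 25% in these data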
RNase T1 inh – blocks Aspergillus oryzae RNase T1, a TPT1 counter-screen; RNase T1 cleavage, fluorescence polarization, 1536-well; actives 83% (n = 2,400); shares compounds with TPT1 inhibitor; AID 2153; inhibition, % at 5 µM;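 active = inhibition above the solvent-only control well mean plus 3 SD, limit set per screening run, cut at about 23% in these data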;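 note: plate controls were DMSO wells with enzyme for no effect and wells without RNase T1 for full effect; inhibitors block cleavage so intact labeled substrate keeps polarization high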
Target sequence (P00651 whole entry, looked up): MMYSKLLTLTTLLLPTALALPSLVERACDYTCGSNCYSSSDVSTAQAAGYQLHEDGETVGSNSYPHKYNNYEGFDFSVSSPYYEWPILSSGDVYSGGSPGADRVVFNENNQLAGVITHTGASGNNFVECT
Numbers without * were called inactive; nt = not tested or not shown; + = active, no number. In the library only some 4.5% were active in any assay of this set; here they are far more common.

SMILES | dFosB act | EBNA-1 inh | TPT1 inhibitor | ZTA counter | NR3A LBD binder | Rpn11 inh | caTPT1 confirm | RNase T1 inh
CCOC(=O)c1c(-c2ccc(OC)cc2)csc1/N=C/C1C(=O)CCCC1=O | -13.0 | 5.8 | 171.7* | 9.5 | -1.9 | 31.8 | 25.1* | 35.8*
O=C(Nc1ccc(Br)cn1)c1cccc(C(=O)Nc2ccc(Br)cn2)c1 | -9.5 | 9.3 | 0.4 | -2.9 | -1.4 | -5.1 | nt | nt
Oc1ccc(Nc2nc3ccccc3nc2Nc2ccc(O)cc2)cc1 | -6.5 | -10.9 | 52.1* | 14.8 | 16.7* | 52.9* | 49.1* | 66.7*
COc1ccc(C)cc1NC(=O)C1CCCN1S(=O)(=O)c1ccccc1F (stereo unspecified) | 7.2 | nt | nt | 0.1 | -1.6 | -5.2 | nt | nt
COCCn1c(SCC(=O)N(C)c2c(N)n(Cc3ccccc3)c(=O)[nH]c2=O)nnc1-c1cccc(C)c1 | -3.3 | -9.5 | -2.6 | -15.9 | 0.8 | -5.3 | nt | nt
O=C(O)c1cccnc1SCC(=O)C12CC3CC(CC(C3)C1)C2 | -1.7 | -19.2 | -1.8 | -8.0 | 3.8 | -10.5 | nt | nt
N#Cc1cc([N+](=O)[O-])ccc1NC(=O)COC(=O)C12CC3CC(CC(C3)C1)C2 | nt | 2.4 | 1.2 | 2.2 | nt | nt | nt | nt
COC(=O)c1c(-c2ccc3ccccc3c2)csc1NC(=O)Cc1ccc(OC)c(OC)c1 | -12.5 | 10.3 | 38.8* | 10.1 | -3.9 | nt | 63.4* | 69.8*
CC(C)(C)OC(=O)N/N=C/c1ccc(N2CCOCC2)s1 | 3.3 | 0.7 | 26.3* | -9.8 | 2.3 | nt | 93.5* | 104.6*
CCOc1ccc(-c2[nH]ncc2Oc2cccc(OC)c2)c(O)c1 | -0.9 | -0.8 | 4.4 | 5.4 | 6.2 | -1.3 | nt | nt
COc1cccc(C(=O)O/N=C(\N)CS(=O)(=O)c2ccccc2)c1 | 0.1 | 1.0 | -4.2 | -21.6 | -1.1 | -7.0 | nt | nt
CCN(CC)c1ccc(/C=C/c2cccc[n+]2C)c(OC)c1 | 14.0 | 7.4 | 57.8* | 0.1 | 0.3 | nt | 62.3* | 67.8*
Cn1cccc1/C=N/NC(=O)c1cccc(OC(F)(F)C(F)F)c1 | -2.4 | -12.7 | 0.7 | 8.5 | 2.2 | 3.5 | nt | nt
CCOc1ccc2cc(/C=C/C(=O)c3ccco3)c(Cl)nc2c1 | -10.7 | 14.7 | 37.2* | -2.1 | -4.2 | nt | 57.3* | 68.4*
C=CCn1c(SCc2nc3sc4c(c3c(=O)[nH]2)CCCC4)nc2ccccc2c1=O | -3.9 | 25.0 | 26.6* | -4.9 | 1.2 | nt | 48.1* | 61.8*
CN1CCC(N(C)C(=O)c2cccc(S(=O)(=O)N3CCc4ccccc43)c2)CC1 | -4.2 | nt | nt | nt | 0.1 | -5.8 | nt | nt
CC(=O)c1ccccc1NCC(=O)Nc1ccc(C)cc1 | -9.3 | 0.3 | + | 5.5 | -13.0 | 0.5 | 17.8 | 29.0*
O=[N+]([O-])c1ccc(N(c2ccccc2)c2ccccc2)cc1 | -7.6 | -17.2 | 29.7* | -2.2 | -0.9 | nt | 31.8* | 46.2*
Oc1ccc(/C=N/Nc2nc(-c3cccnc3)nc3ccccc23)c(O)c1 | -5.6 | -1.4 | 45.7* | -0.4 | 16.3* | nt | 59.3* | 68.6*
NS(=O)(=O)c1ccc(CCNC(=O)CNC(=O)c2ccccc2F)cc1 | 0.0 | -7.3 | 0.3 | 11.6 | 1.0 | 4.5 | nt | nt
O=C(CCNC(=O)c1ccccc1Cl)Nc1nccs1 | 2.7 | 5.1 | -0.3 | -2.9 | -0.8 | -0.6 | nt | nt
O=[N+]([O-])c1cccc(COc2cccc(CO)c2)c1 | -8.3 | nt | nt | nt | 0.9 | -1.1 | nt | nt
Cc1ccc(/C=C2/NC(=O)N(Cc3ccccc3)C2=O)s1 | -2.3 | 15.6 | 88.1* | -4.1 | 0.0 | nt | 90.7* | 95.0*
Cc1ccc(S(=O)(=O)NCCn2cnc([N+](=O)[O-])n2)cc1 | -9.0 | -14.7 | 0.2 | -13.0 | 0.8 | -2.0 | nt | nt
COC(=O)c1c(-c2ccccc2Cl)noc1/C=C/N(C)C | -2.4 | 9.7 | 131.1* | 4.9 | -0.7 | 5.8 | 28.1* | 34.9*
SMILES | dFosB act | EBNA-1 inh | TPT1 inhibitor | ZTA counter | NR3A LBD binder | Rpn11 inh | caTPT1 confirm | RNase T1 inh
COc1ccc(-c2cn[nH]c2-c2ccc(OC)cc2O)cc1 | -3.0 | 7.6 | -3.1 | -18.7 | nt | -6.5 | nt | nt
CC(C)CNC(=O)C(=O)NNC(=O)c1ccco1 | 1.1 | 5.4 | -2.3 | -9.7 | -2.0 | -6.5 | nt | nt
COc1cc(/C=C2/SC(=S)N(CC3CCCO3)C2=O)ccc1O (stereo unspecified) | 1.8 | -0.1 | 39.3* | -18.3 | -3.8 | nt | 40.8* | 51.4*
CCCc1c(C(=O)N/N=C/c2ccc(C)s2)nnn1-c1nonc1N | 13.6 | -3.8 | -0.4 | -5.4 | 5.6 | 6.0 | nt | nt
Cc1ccc(CNc2nc3ccccc3n3cnnc23)cc1 | -2.9 | 8.7 | -1.5 | -11.1 | 0.0 | -9.1 | nt | nt
CCOc1ccc(/C=C/C(=O)c2c(O)cc(C)oc2=O)cc1 | -6.0 | -5.7 | 45.3* | -24.6 | -0.8 | 14.7 | 10.6 | 10.3
C[C@H](CO)N1C[C@H](C)[C@@H](CN(C)C(=O)NC2CCCCC2)Oc2ccc(NC(=O)CCC(F)(F)F)cc2C1=O | 5.0 | nt | nt | nt | 0.1 | -7.3 | nt | nt
C=CCN1C(=O)/C(=C/c2ccc(-c3ccc(F)cc3)o2)SC1=S | 1.1 | 18.7 | 81.1* | 16.4 | 0.0 | 33.9 | 115.0* | 120.0*
O=C(Nc1cccc(NC(=O)c2cccs2)c1)c1ccc([N+](=O)[O-])o1 | -5.5 | 1.6 | 3.1 | -7.0 | 7.6 | 5.0 | nt | nt
CCOc1ccc(S(=O)(=O)N(CC)CC(=O)NCc2cccnc2)cc1 | 5.2 | -6.5 | 1.7 | 0.3 | 1.2 | -4.2 | nt | nt
O=C(O)c1cc(N/N=C/c2cccc3ccccc23)ccc1Cl | -5.4 | -10.5 | 4.2 | -0.6 | -5.0 | 1.0 | nt | nt
Fc1ccc(Nc2nc(-c3ccncc3)cs2)cc1 | -8.9 | 0.4 | 3.0 | 4.4 | 5.8 | -6.5 | nt | nt
CCCC(=O)Nc1ccc(C(=O)Nc2nnc(COC)s2)cc1 | 1.0 | -2.9 | 2.1 | 7.4 | -26.5 | -1.1 | nt | nt
CSCC[C@H](NC(=O)C1=NN(c2c(F)c(F)cc(F)c2F)C(=O)CC1)c1nc2ccccc2[nH]1 | -9.7 | -11.3 | 7.3 | -4.6 | -0.5 | 0.8 | nt | nt
COC(=O)c1ccc(N)c(N=CC2=C(O)CC(C)(C)CC2=O)c1 | -5.1 | 6.1 | 30.8* | 1.1 | 2.7 | nt | 8.9 | 13.3
N#C/C(=C\c1ccc(-c2ccc(C(=O)O)cc2)o1)C(=O)Nc1ccc(F)cc1 | 2.2 | -8.6 | 32.6* | -4.5 | -3.6 | 35.9 | 47.7* | 61.4*
CC[C@@H](C)[C@H](NC(=O)CNC(=O)Cc1c(C)c2c(cc(C)c3c(C)coc32)oc1=O)C(=O)O | -7.2 | 15.4 | 50.6* | 8.1 | 0.5 | -2.9 | 5.5 | 7.0
CN(C)c1ccc(/C=C2\SC(=S)N(Nc3ncc(C(F)(F)F)cc3Cl)C2=O)cc1 | -38.8 | -3.8 | 123.0* | 15.6 | 3.4 | nt | 141.1* | 129.5*
CCOc1ccc(N2C(=O)S/C(=C\c3ccc(O)c(OC)c3)C2=O)cc1 | 0.2 | -12.4 | 65.9* | -5.0 | -1.0 | 16.4 | 48.1* | 57.9*
